Measurements: PubChem BioAssay (NCI)
About 83,000 compounds went through this panel and 20% of them were active in at least one assay; those are over-represented in the sample as a whole.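 Assay: single dose, 48 h. Readout: percent growth (0 = no net growth; negative = cell death). Active: <10.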 Unmarked numbers belong to inactive results. Calls of active or inactive are those of the source.

What follows are molecules tested on SK-MEL-2 melanoma (assay: NCI-60 one-dose screen, 48 h (100 = growth as untreated, 0 = no growth, -100 = all killed)). Conditions: 10 µM.
Protocol: Growth inhibition of the SK-MEL-2 human tumor cell line is measured as a screen for anti-cancer activity. Cells are grown in 96 well plates and exposed to the test compound for 48 hours. Compounds are tested at a single concentration, which is 10^-5 M for most compounds. The reported endpoint is percent growth (GI% or GIPRCNT), where numbers from 0 - 100% represent growth inhibition, and numbers from -100% - 0 represent cell death. For example, a value of 40 represents 60% growth inhibition. A value of 0 means no net growth occurred over the course of the experiment. A value of -40 indicates 40% of cells at the beginning of the experiment died by the end of the experiment. A value of -100 means all cells are dead at the end of the experiment.
NCI-60 Human Tumor Cell Lines Screen was performed using the standard one-dose NCI protocol, which is described in more detail at https://dtp.cancer.gov/discovery_development/nci-60/default.htm.
Compounds with GIPRCNT values below 10 were considered active. Activity score was based on GIPRCNT using the following formula: […]
Score is 0 for GIPRCNT values of 100 or above, 50 for GIPRCNT values of 0, and 100 for GIPRCNT values of -100.
With `COc1ccc(C2CC(=O)c3c(O)c(OC)c(OC)c(OC)c3O2)cc1O` (stereo not given) the growth was 48.8%. `O=c1[nH]c(N2CCOCC2)nc2scc(-c3ccccc3)c12` was tested, and the growth was 81.8%. `CCCC(=O)OCC1OC(n2cnc3c(=S)nc[nH]c32)C(OC(=O)CCC)C1OC(=O)CCC` (stereo not given) was tested, and the growth was 12.5%. `C=CCCCC(=O)CCC(=O)OCC1O[C@@H](O[C@@H]2C(O)[C@@H](OC(C)=O)C(C)O[C@H]2O[C@H](CC=C)CCCCC)C(O)[C@@H](OC(=O)/C(C)=C/C)[C@@H]1OC(=O)/C=C/c1ccccc1` (stereo not given in full) was tested, and the growth was 4.44% (active). `CC(C)c1ccc(/C=N/Nc2nc3ccccc3s2)cc1` showed a growth of 106%. `Nc1c2c(c(O)c3c1=C(CO)C=N3)=NCCS2=O` (stereo not given) was tested, and the growth was -51.3% (active). `CCCCCCC1(/C=N/NC(N)=O)NC(=O)NC1=O` (stereo not given) was tested, and the growth was 98.8%. `CCc1nc2cc(/C=C/C(=O)NO)ccc2c(=O)n1CCc1ccc(OC)cc1` was tested, and the growth was 47.4%. `c1ccc2c(c1)CCN(NCCN1CCCC1)C2` showed a growth of 91.5%. Molecule `C=CCC(=O)N[C@H](/C=C/C(=O)O)Cc1ccc(-c2cc(Cl)cc(Cl)c2)cc1` has a growth of 101%. Molecule `ClCc1ccc(-c2ccc(Cn3cnc4c(Cl)nc(Cl)nc43)cc2)cc1` has a growth of 46.1%. `CCOC(=O)C1=C(C)N=C2Sc3cccc(OC)c3N2[C@H]1c1ccccn1` gave a growth of 99.3%. `CO/C=C/C(=O)c1cc2cnc3c(=N)cc(NC(=O)C(C)C)c([nH]1)c23` was tested, and the growth was -65.6% (active). `C[N+](C)(CCOC(c1ccccc1)c1ccccc1)CC(=O)OCc1ccccc1` was tested, and the growth was 105%. Work on `O=c1nc2c(-c3nc4ccccc4s3)n[nH]n2c2sc3c(c12)CCCC3` yielded a growth of 112%. `O=C(NO)c1ccc(Cn2c(=O)n(-c3ccccc3F)c(=O)c3ccccc32)cc1` was tested, and the growth was -3.95% (active). In the case of `COc1ccc2c(CCc3ccc(Cl)cc3)c3[n+](cc2c1OC)CCc1cc2c(cc1-3)OCO2`, the growth is reported as 36.7%. `Nc1c(C(=O)c2ccccc2)sc2nc(-c3cccs3)ccc12` gave a growth of 44.2%. In the case of `CCN1/C(=C/C=C/c2n(-c3ccccc3)c3ccc(-c4nc5ccccc5s4)cc3[n+]2CC)N(c2ccccc2)c2ccc(-c3nc4ccccc4s3)cc21`, the growth is reported as -23.5% (active). `CC1CCC(n2cnc3c(Cl)ncnc32)O1` (stereo not given) gave a growth of 109%. Work on `[2H]C1([2H])[C@H](C)O[C@H](C)C([2H])([2H])N1c1ccc(NC(=O)c2cccc(-c3ccc(OC(F)(F)F)cc3)c2C)cn1` yielded a growth of 56.1%. For `CCCCCCCCCCCC[n+]1ccccc1`, the growth was -30.4% (active). `O=C1CC(c2ccc(Cl)cc2)c2ncn(-c3cccc(Cl)c3)c2N1` (stereo not given) gave a growth of 44.8%. For `COc1cc(-c2cc(-c3ccc(Nc4ccnc5cc(Cl)ccc45)cc3)nc(N3CCOCC3)n2)cc(OC)c1OC`, the growth was 83.9%. Work on `O=C1/C(=C\c2cccc(OCCCCCOc3ccc(Cl)cc3)c2)N=C2SCCCN12` yielded a growth of 41.2%. With `CCN(CC)CCNc1ccc(N=Nc2cnc3ccccc3c2)c2ccccc12` the growth was -76.9% (active). In the case of `CC(=Nc1ccccc1)C1=C(O)C(Cc2ccccc2)NC1=O` (stereo not given), the growth is reported as 26.9%. In the case of `CC(C)(C)CC(C)(C)Nc1c(-c2c(O)c3ccccc3oc2=O)nc2c(Cl)cc(C(F)(F)F)cn12`, the growth is reported as 102%. With `O=C(Nc1ccc(N=Nc2ccccc2)cc1)c1cccc2ccccc12` the growth was 56.4%. For `Cc1cc2c(-c3nc4ccccn4c3NC3CCCCC3)c(O)c(O)cc2c(O)c1-c1c(C)cc2c(-c3nc4ccccn4c3NC3CCCCC3)c(O)c(O)cc2c1O`, the growth was 38.9%. In the case of `Nc1ncnc2c1ccn2-c1cccc(NC(=O)c2ccc(N3CCOCC3)c(C(F)(F)F)c2)c1`, the growth is reported as 37.7%. With `CCCc1cc2cc(-n3nc(C)c4c3CC(C)(C)CC4=O)cc(NC3CCC(O)CC3)c2c(=O)[nH]1` (stereo not given) the growth was 41.6%. With `COC(=O)[C@]12CC[C@@H](C)[C@H](C)[C@@H]1C1=CC[C@@H]3[C@@]4(C)C[C@@H](OC(=O)/C=C/c5ccccc5)[C@H](O)[C@@](C)(CO)[C@@H]4[C@H](O)C[C@@]3(C)[C@]1(C)CC2` the growth was 47.8%. With `Cc1cc2c(-c3nc4ccccn4c3N)c(O)c(O)cc2c(O)c1-c1c(C)cc2c(-c3nc4ccccn4c3N)c(O)c(O)cc2c1O` the growth was -20.6% (active). With `O=CC(OC(=O)c1ccccc1)C(OC(=O)c1ccccc1)C(COC(c1ccccc1)(c1ccccc1)c1ccccc1)OC(=O)c1ccccc1` (stereo not given) the growth was 96.7%. In the case of `CCc1nc2cc(F)c(/C=C/C(=O)NO)cc2c(=O)n1CCc1ccccc1`, the growth is reported as 9.96% (active). `CCCC(=O)OCC1OC(n2cnc3c(=S)nc(N)[nH]c32)C(OC(=O)CCC)C1OC(=O)CCC` (stereo not given) gave a growth of 15%. `COC(=O)[C@]12CC[C@@H](C)[C@H](C)[C@@H]1C1=CC[C@@H]3[C@@]4(C)C(C=O)=C[C@@](C)(COS(C)(=O)=O)C4=CC[C@@]3(C)[C@]1(C)CC2` was tested, and the growth was -40.3% (active). In the case of `CCC1(/C=N/NC(N)=S)NC(=O)NC1=O` (stereo not given), the growth is reported as 109%. Molecule `COc1cc(-c2nc(C(=O)NCC(=O)O)nn2-c2ccc(Cl)cc2)cc(OC)c1OC` has a growth of 120%.
